According to PubChem BioAssay:
Where “and” joins values, the source holds several entries; their conditions need not be identical. Identical values can stand only once. Calls of active or inactive are those of the source.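 Rule for the calls: active = inhibition at or above 50% relative to wild type and mutant plate controls; inactive = inhibition below 50%.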

assay: inhibitors of Chlamydomonas gravitaxis, primary screen, whole organism, Chlamydomonas reinhardtii, WT vs cilia-less mutant, absorbance, 96-well (AID 463189); conditions: OD600 absorbance, 2 days, at 10 µM, stronger effect = higher value;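 note: 0% = wild type cc124 cells in DMSO and 100% = ciliumless bld1 mutant cells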

| Structure (SMILES) | inhibition |
| --- | --- |
| C[N+]1(C)C2CC(OC(=O)[C@H](CO)c3ccccc3)CC1C1OC12 (stereo partly drawn) | -8.63% (inactive) and 9.74% (inactive) |
| CCCC[N+]1(C)C2CC(OC(=O)[C@H](CO)c3ccccc3)CC1C1OC12 (stereo partly drawn) | -7.48% (inactive) |
| C#CCOC(=O)C1=CCCN(C)C1 | 6.87% (inactive) |
| NNC(=O)c1ccc(O)cc1 | -10.7% (inactive) |
| O=[N+]([O-])c1ccc(O[C@@H]2O[C@H](CO)[C@@H](O)[C@H](O)[C@H]2F)c([N+](=O)[O-])c1 | 3.53% (inactive) |
| C#CCN(C)[C@@H](C)Cc1ccccc1 | 7.92% (inactive) |
| c1ccc2c(c1)[I+]c1ccccc1-2 | 152% (active) |
| NCC(O)c1ccc(O)cc1 (stereo not drawn) | 5.37% (inactive) |
| CN(N=O)c1ccc(O)c(O)c1 | 1.04% (inactive) |
| COC(=O)c1cc2c(cn1)[nH]c1ccccc12 | 2.96% (inactive) |
| Nc1ncnc2c1ncn2[C@@H]1O[C@H](COP(=O)(O)CP(=O)(O)OP(=O)(O)O)[C@H](O)C1O (stereo partly drawn) | 8.43% (inactive) |
| CCCCCCC(C)(C)c1ccc([C@@H]2C[C@H](O)CC[C@H]2CCCO)c(O)c1 | -3.04% (inactive) |
| NC(C(=O)O)c1cc(=O)[nH]o1 (stereo not drawn) | 6.42% (inactive) |
| Clc1ccc(N2CC3CCC(C2)N3)nn1 | 1.03% (inactive) |
| Nc1ccncc1 | 14.4% (inactive) |
| CNc1ccc2oc(C[C@H]3O[C@@]4(CC[C@H]3C)O[C@H]([C@H](C)C(=O)c3ccc[nH]3)[C@H](C)C[C@H]4C)nc2c1C(=O)O | 84.5% (active) |
| O=C(O)c1cc[c]([Hg][Cl])cc1 | 9.04% (inactive) |
| N#CC(=Cc1ccc(O)c(O)c1)C(N)=S | 10.3% (inactive) |
| CCCn1c(C)c(C(=O)c2ccc3ccccc3c2)c2ccccc21 | 18.5% (inactive) |

| Structure (SMILES) | inhibition |
| --- | --- |
| Cc1o[nH]c(=O)c1CC(N)C(=O)O (stereo not drawn) | 5.41% (inactive) |
| C=C(C)[C@H]1Cc2c(ccc3c2O[C@@H]2COc4cc(OC)c(OC)cc4[C@@H]2C3=O)O1 | 4.66% (inactive) |
| CC[C@@]1(O)C(=O)OCc2c1cc1n(c2=O)Cc2cc3ccccc3nc2-1 | 23.3% (inactive) |
| CN1CCN(c2ccc3ccccc3n2)CC1 | 23.3% (inactive) |
| CC1(C(=O)O)C2CCC(O2)C1(C)C(=O)O (stereo not drawn) | -0.9% (inactive) |
| CC(=O)NBr | 10% (inactive) |
| CCNC(=O)[C@H]1O[C@@H](n2cnc3c(N)ncnc32)C(O)[C@H]1O (stereo partly drawn) | -1.46% (inactive) |
| N#CC(C#N)=Cc1cc(O)c(O)c(O)c1 | 7.39% (inactive) |
| NCCCP(=O)(O)O | 13.9% (inactive) |
| CC(Cc1ccc(OCC(=O)O)cc1)NCC(O)c1cccc(Cl)c1 (stereo not drawn) | 1% (inactive) |
| C[N+](C)(C)CCOC(=O)CBr | 0.371% (inactive) |
| CCCN1CCC[C@@H]2Cc3[nH]ncc3C[C@H]21 | 1.82% (inactive) and 2.66% (inactive) |
| C=CCN1CCc2cccc3c2[C@H]1Cc1ccc(O)c(O)c1-3 | 6.2% (inactive) |
| C=CCN1CC[C@]23CCCCC2[C@H]1Cc1ccc(O)cc13 (stereo partly drawn) | 7.64% (inactive) |
| Cc1ncc(CNC(=O)N(CCCl)N=O)c(N)n1 | 3.94% (inactive) |
| COc1ccc(-n2nc(C(F)(F)F)cc2-c2ccc(Cl)cc2)cc1 | -10.1% (inactive) |
| NCCc1c[nH]c2ccccc12 | 2.92% (inactive) |
| COC[C@H]1OC(=O)c2coc3c2[C@@]1(C)C1=C(C3=O)C2CCC(=O)[C@@]2(C)C[C@H]1OC(C)=O (stereo partly drawn) | 4.09% (inactive) |
| NC(=NCCC[C@H](N)C(=O)O)N[N+](=O)[O-] | 2.94% (inactive) |
